Screens as filed in PubChem BioAssay.
The list is not random: actives were taken first. Their share in the collection is about 1.4%.
C1s inh: blocks human complement C1s protease activity; P09871; purified C1s, fluorogenic AMC substrate, pooled mixtures; mean inhibition % of two 10-compound mixtures (stronger effect = higher value), % at 5 µM (by protocol); actives 0.16% (n = 62,000); AID 538;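 active = inhibition above 20% in each of the two 10-compound mixture wells holding the compound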;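 note: 0% = enzyme wells lacking compound mixture and 100% = no-enzyme blank wells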
FXIa inh mix: inhibitors of human coagulation factor XIa, pooled mixtures; purified FXIa, fluorogenic substrate; inhibition, % at 5 µM; actives 0.19% (n = 62,000);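 note: each value is inhibition by a whole ten-compound pool holding the compound; 0% = enzyme with no mixture and 100% = wells lacking enzyme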
FXIIa mix inh: inhibitors of human coagulation factor XIIa, pooled mixtures; P00748; inhibition, % at 5 µM; purified FXIIa, fluorogenic substrate; actives 0.2% (n = 62,000);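 note: 0% = enzyme without compound and 100% = no enzyme blank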
Target sequence (P00748 20-372 limits assumed): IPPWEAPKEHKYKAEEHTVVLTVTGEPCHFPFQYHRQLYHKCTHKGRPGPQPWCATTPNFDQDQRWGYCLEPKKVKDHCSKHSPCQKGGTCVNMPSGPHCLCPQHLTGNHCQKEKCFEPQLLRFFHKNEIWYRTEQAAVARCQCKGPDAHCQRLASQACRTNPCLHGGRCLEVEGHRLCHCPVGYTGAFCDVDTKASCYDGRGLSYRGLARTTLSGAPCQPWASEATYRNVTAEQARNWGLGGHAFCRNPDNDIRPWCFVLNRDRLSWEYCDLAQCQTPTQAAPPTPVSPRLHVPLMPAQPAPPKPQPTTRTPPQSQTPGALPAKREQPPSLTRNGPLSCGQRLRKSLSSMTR
Target sequence (P00748 373-615 limits assumed): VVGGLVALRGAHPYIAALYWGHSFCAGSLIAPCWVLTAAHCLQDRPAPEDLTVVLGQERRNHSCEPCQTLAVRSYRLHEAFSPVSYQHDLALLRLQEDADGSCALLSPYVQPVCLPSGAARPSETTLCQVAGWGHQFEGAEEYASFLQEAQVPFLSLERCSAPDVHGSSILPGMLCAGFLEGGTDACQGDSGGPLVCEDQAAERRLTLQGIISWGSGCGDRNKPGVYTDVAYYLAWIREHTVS
HePTP inhibitor: inhibitors of human HePTP phosphatase. actives 0.64% (n = 110,000). P35236. inhibition, % at 20 µM. recombinant HePTP phosphatase activity, OD absorbance; in the data active = inhibition above about 50%;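 note: plate controls were vehicle for no effect and reference inhibitor for full effect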
CatG inh: inhibitors of human cathepsin G. P08311. actives 0.2% (n = 62,000). inhibition, % at 5 µM (by protocol). AID 581. purified enzyme, AMC-tetrapeptide fluorescence, pooled mixtures;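 active = inhibition above 20% in each of the two mixture wells holding the compound; inactive = inhibition of 20% or less in either well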;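 note: 0% = enzyme control without mixture and 100% = blank lacking enzyme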
PLAP activator: activates human placental alkaline phosphatase | AID 696 | purified PLAP enzyme, luminescent substrate read-out; stronger effect = higher value | activation fold at 20 µM | P05187 | actives 1.2% (n = 96,000); in the data active = activation fold above about 2
* hit, by the source's call. Cut-off read from the data, not from the text of the source, unless noted: active = inhibition above about 20% (passing the limit was not always enough); inactive = the rest.

Results for O=C1N=c2ccccc2=C1c1[nH]c(=S)[nH]c1O ?
HePTP inhibitor: -19

Results for COc1cccc(C2NC(=S)NC(C)=C2C(=O)Nc2ccc(Br)cc2)c1OC (centres undefined) ?
HePTP inhibitor: 9

How did CCOc1ccccc1N(CC(=O)O)S(=O)(=O)c1ccccc1 do in these assays?
C1s inh: -3; FXIa inh mix: 40*; FXIIa mix inh: -5; HePTP inhibitor: 11; CatG inh: 46; PLAP activator: 1

Results for Cc1cccc(OCC(=O)O/N=C(\N)c2cccc(C)c2)c1 ?
HePTP inhibitor: 2

What do the screens show for `Cc1ccc(SCC(=O)Nc2cc(C)on2)cc1`?
PLAP activator: 0.8

Results for CC(c1ccccc1)N1CCn2c(nc3cc(NC(=O)c4cccs4)ccc32)C1 (centres undefined) ?
PLAP activator: 1.9

How did Cc1ccc(C(=O)Nc2nc3ccccc3n2CCN2CCCC2)cc1 do in these assays?
C1s inh: -1; FXIa inh mix: 6; FXIIa mix inh: -19; HePTP inhibitor: 5; CatG inh: -2; PLAP activator: 2.8*

How did COc1cccc(CNC(=O)C2CCN(Cc3cnn(-c4ccccc4)c3-n3cccc3)CC2)c1 do in these assays?
C1s inh: 7; FXIa inh mix: 10; FXIIa mix inh: 2; HePTP inhibitor: -4; CatG inh: 8; PLAP activator: 2.2*

Results for COC(=O)c1sc(NC(=O)c2sc3cc(C)ccc3c2Cl)c(C#N)c1C ?
HePTP inhibitor: 103*

How did CC(C)(C)C1CCc2c(sc(NC(=O)C3CCCCC3C(=O)O)c2C(N)=O)C1 (centres undefined) do in these assays?
HePTP inhibitor: 6

Results for CCOC(=O)c1sc2ncn(/N=C/c3ccc(O)cc3)c(=O)c2c1C ?
HePTP inhibitor: 9

What do the screens show for `COc1ccc(NC(=O)COc2cccc(C)c2C)c([N+](=O)[O-])c1`?
HePTP inhibitor: 2

How did CCN(CC)S(=O)(=O)c1ccc2oc(C(=O)NCCCN3CCOCC3)c(C)c2c1 do in these assays?
PLAP activator: 2*

Results for CCOc1ccc(/C=C2\SC(=O)N(c3ccccc3)C2=O)cc1 ?
HePTP inhibitor: -4

Results for CCOC(=O)c1[nH]c(=O)[nH]c1CSc1nc(C)cc(C)n1 ?
C1s inh: -8; FXIa inh mix: -1; FXIIa mix inh: 1; HePTP inhibitor: 10; CatG inh: 6; PLAP activator: 2.2*

Results for Nc1c(C(=O)NCCN2CCOCC2)c2nc3ccccc3nc2n1-c1cccc(F)c1 ?
C1s inh: -67; FXIa inh mix: -8; FXIIa mix inh: -1; HePTP inhibitor: 5; CatG inh: -12; PLAP activator: 2*

What do the screens show for `Cc1csc(NC(=O)C2CCN(S(=O)(=O)c3ccc4c(c3)oc(=O)n4C)CC2)n1`?
PLAP activator: 1.1

How did CC(C)(C)c1ccccc1OCC(=O)Nc1ncn[nH]1 do in these assays?
C1s inh: -27; FXIa inh mix: 10; FXIIa mix inh: 2; HePTP inhibitor: 7; CatG inh: -1; PLAP activator: 2*

How did CCNc1cc2oc(=O)c(CN3CCOCC3)c(C)c2cc1C do in these assays?
C1s inh: -364; FXIa inh mix: -17; FXIIa mix inh: 15; HePTP inhibitor: 9; CatG inh: -53; PLAP activator: 2*

How did O=C(CSc1nc2ccccc2[nH]1)N1CCN(S(=O)(=O)c2ccc(Cl)cc2)CC1 do in these assays?
PLAP activator: 2*

What do the screens show for `CCOC(=O)CN1C(=O)C(CC)Oc2ccc(Cl)cc21` (centres undefined)?
C1s inh: 6; FXIa inh mix: 2; FXIIa mix inh: 9; HePTP inhibitor: 3; CatG inh: 6; PLAP activator: 1

What do the screens show for `O=C(C1CCN(C2CC(=O)N(Cc3ccccc3)C2=O)CC1)N1CCCCCC1` (centres undefined)?
C1s inh: -31; FXIa inh mix: -2; FXIIa mix inh: -12; HePTP inhibitor: 8; CatG inh: 2; PLAP activator: 2*

What do the screens show for `CCOc1ccc(N2C(=O)CC(NCc3ccc(Cl)cc3Cl)C2=O)cc1` (centres undefined)?
HePTP inhibitor: 104*

How did COc1ccc(C(=O)O/N=C(\c2ccncc2)c2ccc([N+](=O)[O-])cc2)cc1OC do in these assays?
HePTP inhibitor: -16

Results for Fc1cnc(NN=Cc2ccco2)nc1N1CCOCC1 ?
HePTP inhibitor: -4

How did CC(C)N=CC1=C(O)CC(c2ccccc2)CC1=O (centres undefined) do in these assays?
HePTP inhibitor: -2

How did O=C1C2CC=C(Cl)CC2C(=O)N1c1ncn[nH]1 (centres undefined) do in these assays?
C1s inh: 13; FXIa inh mix: 6; FXIIa mix inh: 5; HePTP inhibitor: 2; CatG inh: 11

Results for N#Cc1c(-c2ccc(Br)cc2)cc(-c2ccco2)c(C#N)c1N ?
HePTP inhibitor: 101*

Results for CC(C)CN(C(=O)CSc1nncs1)c1c(N)n(CC(C)C)c(=O)[nH]c1=O ?
PLAP activator: 1
